Hits are enriched below; roughly 18% of the tested compounds scored in any of these assays.
VP16 counter – Gal4-VP16 reporter inhibition counter-screen. Drosophila S2 Gal4-VP16 UAS-luciferase, luminescence, 20 h. Potency, µM (titrated, usually from 53.6 µM), for inactives: at the highest dose activity, negative = inhibition, most hits filed as inhibitors. actives 3.5% (n = 310,000). AID 2546;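 further: Gal4-VP16 expression switched on by copper sulfate through the metallothionein promoter; potency means the concentration at half of the fitted maximal effect; nearly all actives have a fitted effect of over 50% in size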
IL1B secr inh – inflammasome signaling inhibition, IL-1 beta readout; THP-1 LPS/ATP IL-1B secretion, AlphaLISA, 16 h; hits give low values; activity change, % at 57.5 µM; actives 4.7% (n = 360,000); AID 743279; in the data active means activity change below about -50%; inconclusive means mostly about -30% to -49%
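Secreted IL-1B measured by AlphaLISA bead assay after 16 h compound exposure of THP-1 cells; compounds (final up to 57.5 uM) added 1 h before LPS (250 ng/mL) and ATP (1.25 mM) stimulation; lower signal means less secretion.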
TDP1 cell CPT – DT40-hTDP1 cell growth loss with CPT; chicken DT40 Tdp1-/-;hTDP1 cells + 20 nM CPT, ATP luminescence, 48 h; Potency, µM (highest dose often 46.2 µM), inactives show at the highest dose activity change, negative = growth inhibition, actives largely listed as inhibitors; actives 12% (n = 420,000); AID 686979; further: potency means the concentration at half of the fitted maximal effect; nearly all actives have a fitted effect of over 55% in size
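Chicken DT40 Tdp1-/- cells complemented with human TDP1, 400 cells/well, exposed to compounds plus 20 nM camptothecin for at least 48 h at 37 C; viability read as ATP content by CellTiter-Glo luminescence.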
RORgamma inh – blocks mouse ROR gamma transcriptional activity; P51450; actives 5.4% (n = 310,000); Drosophila S2 Gal4-RORgamma UAS-luciferase reporter, 20 h; Potency, µM (titrated, usually from 53.6 µM), for the others: top-dose activity change, negative = inhibition, most hits filed as inhibitors; further: potency means the concentration at half of the fitted maximal effect; nearly all actives have a fitted effect of over 60% in size
Target sequence (P51450 whole entry, looked up, the tested form may be a part): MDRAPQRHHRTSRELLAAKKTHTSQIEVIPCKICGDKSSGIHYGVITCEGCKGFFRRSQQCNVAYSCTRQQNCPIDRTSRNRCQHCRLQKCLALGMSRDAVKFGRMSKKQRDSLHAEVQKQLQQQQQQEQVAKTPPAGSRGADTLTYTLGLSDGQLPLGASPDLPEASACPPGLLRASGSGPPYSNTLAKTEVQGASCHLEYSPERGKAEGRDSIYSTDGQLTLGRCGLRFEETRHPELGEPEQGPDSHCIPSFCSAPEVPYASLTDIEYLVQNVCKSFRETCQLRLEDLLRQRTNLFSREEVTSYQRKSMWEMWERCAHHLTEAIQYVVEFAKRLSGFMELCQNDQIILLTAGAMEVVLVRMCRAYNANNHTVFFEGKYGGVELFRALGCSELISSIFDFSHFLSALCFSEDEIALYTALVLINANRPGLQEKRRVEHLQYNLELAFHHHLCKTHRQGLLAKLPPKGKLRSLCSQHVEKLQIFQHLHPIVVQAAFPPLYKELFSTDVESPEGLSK
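ROR gamma transcriptional activity was tracked as Gal4-UAS luciferase output in stably transfected Drosophila Schneider cells, with compound added 1 hr before 700 uM copper sulfate induction and a 20 hr ambient-temperature incubation.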
LDHA inh – LDHA (human) enzyme inhibition; P00338; purified LDHA, NADH/diaphorase-resazurin fluorescence; hits give low values; activity change, % (values are at about 110 or 230 µM); actives 0.15% (n = 480,000); AID 1347041; in the data active means activity change below about -30%; inconclusive means mostly about -25% to -30%;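 further: plate controls were DMSO wells for no effect and wells without enzyme for full effect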
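Human LDH5 at 2 nM final in Tris HCl pH 7.4 with 0.06 mM NADH and 0.2 mM pyruvate, reacted 5 minutes at room temperature. Remaining NADH coupled via diaphorase/resazurin; resorufin fluorescence read at 0 and 20 minutes, normalized to enzyme-free and DMSO wells.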
TDP1 cell noCPT – qHTS for Inhibitors of human tyrosyl-DNA phosphodiesterase 1 (TDP1): qHTS in cells in absence of CPT | DT40 Tdp1-/- hTDP1 cells, no CPT, ATP luminescence, 48 h | Potency, µM (highest dose often 46.2 µM), for the others: at the highest dose activity change, negative = growth inhibition, hits mostly inhibitors | actives 15% (n = 420,000); further: potency means the concentration at half of the fitted maximal effect; nearly all actives have a fitted effect of over 55% in size
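Chicken DT40 Tdp1-/- cells complemented with human TDP1, screened without camptothecin (DMSO vehicle only), 400 cells/well. Compounds pin-transferred, cells incubated at 37 °C for at least 48 hr. Growth read as ATP-dependent luminescence (CellTiter-Glo, 30 min at RT).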
* hit, by the source's call; ? = inconclusive; . = not tested or not shown; [ ] = dose if it differs, or a comment. Unless noted, the call rests on the fitted dose curve; in most records, active means well fitted curve in the direction sought with a large enough effect; inconclusive means small, poorly fitted or top-dose-only effect, or another doubt; inactive means no such curve, though single readings can be large; an effect the other way counts as inactive or inconclusive. Unless noted, on the % scale 0 is the no-effect control and ±100 the full control effect.

SMILES | VP16 counter | IL1B secr inh | TDP1 cell CPT | RORgamma inh | LDHA inh | TDP1 cell noCPT
Cc1ccccc1NC(=O)CN(Cc1ccc2c(c1)OCO2)C1CCCC1 | . | . | . | . | 11 | .
CN(C)CCSc1nc(-c2ccccc2)nc2c1CCCC2 | -4% | -71* | 12µM* | 2% | -5 | 16µM*
CC(C)CN(C(=O)COC(=O)C12CC3CC(CC(C3)C1)C2)c1c(N)n(Cc2ccccc2)c(=O)[nH]c1=O | . | 3 | ? | . | -5 | 10µM*
Cc1ccc(/C=C/c2ccc3cccc(O)c3n2)cc1C | . | . | . | . | 5 | .
COc1ccc(C(=O)CCl)cc1Br | . | . | . | . | 1 | .
Cc1cc(NC(=O)COC(=O)c2oc3c(ccc4ccccc43)c2C)no1 | 11µM* | 13 | ? | ? | 3 | 16µM*
CC(C)NC(=O)NC(=O)COC(=O)c1ncc(Cl)c(Cl)c1Cl | 27% | -63* | -5% | -31% | -7 | -7%
O=S(=O)(c1ccc2nc(Nc3ccccc3)ccc2c1)N1CCCCC1 | -4% | -67* | ? | 29% | 1 | 16µM*
O=C(Nc1ccc(CN2CCOCC2)cc1)c1ccc(-c2cccc(Cl)c2)o1 | -14% | -60* | ? | 19% | 1 | ?
Cc1sc2ncnc(N3CCC(C(=O)N4CC(C)SC4=Nc4ccc(Cl)cc4)CC3)c2c1C (stereo not drawn) | . | 8 | ? | . | -1 | ?
O=C(c1ccc(-n2cccn2)cc1)N1CCCC1c1ccc2c(c1)OCCO2 (stereo not drawn) | . | . | . | . | 19 | .
CC(C)(C)C(=O)Nc1cc(-c2cccc(Br)c2)nn1-c1ccccc1 | . | . | ? | . | 5 | 21µM*
Cc1ccc(C)c(Nc2nn3c(=O)c4cc5c(cc4nc3s2)OCO5)c1 | . | . | 16µM* | . | 0 | 18µM*
Cc1ccccc1C(=O)Nc1cccc(NC(=S)NC(=O)c2cccs2)c1 | ? | -24 | -28% | ? | -6 | ?
Fc1cccc(-c2cc3nc4c(c(N5CCC6(CC5)OCCO6)n3n2)CCCC4)c1 | 13% | -70* | 21µM* | 5% | -1 | 23µM*
N#CCCn1c(SCC(=O)Nc2ccc(C(N)=O)cc2)nc2ccccc21 | . | . | . | . | -17 | .
Cc1ccc(C)c(Cn2c(CO)nc3ccccc32)c1 | . | 11 | ? | 7%[0.365 µM] | -7 | ?
COc1cc2nc(C3CC3)n(NC(=O)c3ccc(Cl)cc3)c(=O)c2cc1OC | -6% | 23 | ? | 33% | 4 | 23µM*
CC1CCN(S(=O)(=O)c2ccc3c(c2)oc(=O)n3CC(=O)O)CC1 | . | . | -5% | . | -5 | -9%
CCOC(=O)c1sc2nc(C)nc(NCc3cccnc3)c2c1C | 6% | 21 | 6% | 39% | -9 | ?
C[C@H](CO)NC(=O)c1[nH]cnc1C(=O)Nc1ccc(CNC(=O)OC(C)(C)C)cc1 | . | -17 | -17% | . | 0 | ?
CC(C)(C)OC(=O)N1CCN(C(c2ccnc3ccccc23)c2nnnn2-c2ccc3c(c2)OCCO3)CC1 (stereo not drawn) | . | 6 | ? | . | -1 | 16µM*
CCOC(=O)c1c(NC(=O)/C=C/C(=O)O)sc(C)c1-c1ccc(C(C)(C)C)cc1 | ? | -106* | 13µM* | 11µM* | -3 | 21µM*
C=CC[C@H](CC(=O)N(CCO)Cc1ccccc1)C(=O)N[C@H](COC(=O)[C@@H](CC=C)Cc1ccc(F)cc1)C(C)(C)C | . | -61* | ? | . | 1 | ?
O=C(NCCN1C(=O)S/C(=C\c2ccc(Cl)cc2Cl)C1=O)C1=COCCO1 | . | ? | 15µM* | . | -10 | 12µM*
SMILES | VP16 counter | IL1B secr inh | TDP1 cell CPT | RORgamma inh | LDHA inh | TDP1 cell noCPT
CCCCC(=O)N/C(N)=N/c1nc2ccccc2o1 | -12% | -11 | ? | ? | -1 | ?
O=C(Cc1ccc(S(=O)(=O)N2CCOCC2)s1)N1CCN(S(=O)(=O)c2ccc(Cl)cc2)CC1 | . | ? | 23µM* | . | -6 | 23µM*
CN(C)CCN(C(=O)c1ccc2ccccc2c1)c1nc2cc3c(cc2s1)OCCO3 | -5% | 0 | ? | 2% | 3 | ?
CS(=O)(=O)c1cc([N+](=O)[O-])c(Sc2nc3ccccc3[nH]2)c([N+](=O)[O-])c1 | 3.2µM* | 10 | 2.9µM* | 2.5µM* | 23 | 4.6µM*
COc1cc(/C(Cl)=N/O)cc(OC)c1OC | . | . | . | . | 2 | .
CCN(CC)CC1CCN(C(=O)c2ccc(C#N)cc2)CC1 | . | . | . | . | 6 | .
c1cc2c3c(cccc3c1)-c1cnccc1-2 | . | -66* | 15% | . | -4 | -24%
CCOc1cc2ccccc2cc1C(=O)N1CCN(CC(=O)Nc2ccccc2Cl)CC1 | . | . | . | . | -14 | .
S=C(Nc1ccccc1)Nc1ccc(Cl)cc1Cl | -12%[0.365 µM] | -1 | 18µM* | ? | -3 | ?
CC(=O)c1ccc(N2C(=O)N(CC(=O)c3ccc(C)cc3)c3ccccc3S2(=O)=O)cc1 | . | . | ? | . | -3 | 23µM*
CCOc1ccc(CCNC(=O)c2nnc(Cc3cc(OC)c(OC)c(OC)c3)o2)cc1OCC | . | . | 21µM* | . | 0 | ?
Cc1ccc2oc(C(=O)NCCCOCC3CC3)cc(=O)c2c1 | . | . | . | . | -4 | .
COc1ccc(C)cc1Nc1n[n+](-c2ccccc2)c(-c2cc([N+](=O)[O-])cc(OC)c2O)s1 | -3% | 7 | 21µM* | -5% | 8 | ?
CC(C)CN(C(=O)COC(=O)c1c2c(nc3ccccc13)CCC2)c1c(N)n(Cc2ccccc2)c(=O)[nH]c1=O | 0% | -51* | ? | 32% | -13 | ?
Cc1ccccc1CN(C)C(=O)COC(=O)c1ccc2[nH]c(C)c(C)c2c1 | . | -61* | 16µM* | . | -4 | ?
C(=N\Nc1nc2ccccc2s1)/c1ccco1 | ? | ? | -24% | 11µM* | -1 | ?
Cc1ccc(C(=O)O/N=C/c2c(N3CCOCC3)n(C)c3ccccc23)cc1 | 3.5µM* | 55 | 3.3µM* | 1.1µM* | -6 | 4.1µM*
CC1CCC(NC(=O)c2csc3c2CCC(C)C3)CC1 (stereo not drawn) | . | . | . | . | -2 | .
O=C(Cc1ccccc1)N[C@@H]1c2ccccc2CC[C@@H]1OCc1ccccc1 | . | -24 | -23% | . | -2 | -18%
O=C(COCc1ccccc1)N[C@@H]1c2ccccc2CC[C@@H]1OCc1ccccc1 | . | -51* | ? | . | 0 | ?
CCCSc1ccc(C(=O)CCN(C)C)cc1 | . | . | . | . | 0 | .

Assay outcomes as filed in PubChem BioAssay.
